Drawing on PubChem BioAssay, this text covers composite z-score and z-score for twelve molecules.

Structures are written as SMILES. Active and inactive are the calls of the source.

The test system of experiment [1] is Plasmodium falciparum Sir2 (PF13_0152, Sir2A). Nature of the experiment: Plasmodium falciparum Sir2A binding compounds – biochemical, small-molecule microarray, 635 nm fluorescence, primary screen (AID 1098).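 Also: score merges spot fluorescence intensity with its signal-to-noise ratio.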 Conditions: fluorescence 635 nm, higher = more signal.
A short description of experiment [2]: probe aDKK1 binding to arrayed compounds – biochemical, biotinylated probe, 635/667 nm fluorescence, primary screen (AID 1099).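 Also: score merges 667nm spot fluorescence with signal to noise across triplicate slides; reference of the scale not given here.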 The note with it: small-molecule microarray, higher = more signal.
A short description of experiment [3]: probe aCHRDL2 binding to arrayed compounds – biochemical, biotinylated probe, 635/667 nm fluorescence, primary screen (AID 1100). The note with it: small-molecule microarray, higher = more signal.
Experiment [4] can be described thus: change in splice reporter luminescence, either direction, cell-based, HEK293, spliceosome inhibition project, primary screen (AID 1101).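 Also: HEK293 cells carrying a splicing-competent luciferase reporter gene; test concentration not given here.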 The note with it: HEK293 splicing luciferase reporter, 24 h, higher = more signal, called active from +8 up or from −8 down. In general terms: Reporter assays use an easily measured gene product as a stand-in for the process of interest.

Experiment [5] has as its target Fibroblast growth factor 10 (Homo sapiens) (UniProt O15520). Kind of experiment: compounds binding fibroblast growth factor 10 – biochemical, small-molecule microarray, 635 nm fluorescence, primary screen (AID 1102). Conditions: FGF10 binding, fluorescence 635 nm, higher = more signal.
Experiment [6] deals with glycogen synthase kinase-3 (GSK3A per assay name; protocol says GSK3B). Nature of the experiment: compounds binding glycogen synthase kinase-3 – biochemical, small-molecule microarray, 635 nm fluorescence, GSK3A, primary screen (AID 1103). Also: the record names both GSK3A and GSK3B. Conditions: fluorescence 635 nm, higher = more signal.
Experiment [7] has as its target Epidermal growth factor receptor (Homo sapiens) (UniProt P00533). Nature of the experiment: compounds binding epidermal growth factor receptor – biochemical, small-molecule microarray, 635 nm fluorescence, primary screen (AID 1104).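 Also: score merges 667 nm emission intensity with spot signal to noise over triplicate slides.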 Conditions: EGFR binding, higher = more signal.
Experiment [8] deals with Follistatin-related protein 3 (Homo sapiens) (UniProt O95633). Kind of experiment: compounds binding follistatin-related protein 3 – biochemical, small-molecule microarray, 635 nm fluorescence, primary screen (AID 1105).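 Also: score merges emission near 667 nm and signal to noise per printed spot across three slides.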 Conditions: FSTL3 binding, higher = more signal.
Sequence of Follistatin-related protein 3 (Homo sapiens) (O95633 whole entry, looked up): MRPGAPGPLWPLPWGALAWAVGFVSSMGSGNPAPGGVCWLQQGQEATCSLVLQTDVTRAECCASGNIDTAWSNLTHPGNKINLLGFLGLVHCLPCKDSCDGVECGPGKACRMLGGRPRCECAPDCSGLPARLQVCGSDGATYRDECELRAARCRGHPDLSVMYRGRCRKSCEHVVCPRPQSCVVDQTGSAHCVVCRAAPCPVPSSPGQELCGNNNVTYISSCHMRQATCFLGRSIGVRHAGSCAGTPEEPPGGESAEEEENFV
For experiment [9], the target named is Dickkopf-related protein 1 (Homo sapiens) (UniProt O94907). Kind of experiment: small molecules binding DKK1 protein – biochemical, small-molecule microarray, 635 nm fluorescence scan, primary screen (AID 1106).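 Also: score merges emission near 667 nm with signal to noise over three replicate slides.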 Conditions: higher = more signal.
Sequence of Dickkopf-related protein 1 (Homo sapiens) (O94907 whole entry, looked up): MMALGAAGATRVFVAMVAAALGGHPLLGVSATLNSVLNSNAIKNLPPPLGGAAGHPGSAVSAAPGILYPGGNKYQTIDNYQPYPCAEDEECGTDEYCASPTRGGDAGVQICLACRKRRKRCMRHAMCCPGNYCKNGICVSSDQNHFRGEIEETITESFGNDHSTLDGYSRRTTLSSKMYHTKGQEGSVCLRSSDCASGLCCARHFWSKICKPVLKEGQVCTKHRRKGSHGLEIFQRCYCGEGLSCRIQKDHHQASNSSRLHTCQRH
The test system of experiment [10] is Inhibin beta A chain (activin A). Kind of experiment: small molecules binding activin A – biochemical, small-molecule microarray, 635 nm fluorescence scan, primary screen (AID 1107).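 Also: mouse activin A protein probed at 4.33 µg/mL on printed slides; score merges bound-protein fluorescence near 667 nm with spot signal-to-noise.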 The note with it: INHBA, higher = more signal.

Sequence of Fibroblast growth factor 10 (Homo sapiens) (O15520 whole entry, looked up): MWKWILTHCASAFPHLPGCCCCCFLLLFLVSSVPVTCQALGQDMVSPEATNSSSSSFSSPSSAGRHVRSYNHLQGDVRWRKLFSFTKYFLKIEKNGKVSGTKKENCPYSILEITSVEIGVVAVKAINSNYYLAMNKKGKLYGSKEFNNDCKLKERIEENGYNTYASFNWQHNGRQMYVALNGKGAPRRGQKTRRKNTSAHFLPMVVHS
Sequence of Epidermal growth factor receptor (Homo sapiens) (P00533 whole entry, looked up): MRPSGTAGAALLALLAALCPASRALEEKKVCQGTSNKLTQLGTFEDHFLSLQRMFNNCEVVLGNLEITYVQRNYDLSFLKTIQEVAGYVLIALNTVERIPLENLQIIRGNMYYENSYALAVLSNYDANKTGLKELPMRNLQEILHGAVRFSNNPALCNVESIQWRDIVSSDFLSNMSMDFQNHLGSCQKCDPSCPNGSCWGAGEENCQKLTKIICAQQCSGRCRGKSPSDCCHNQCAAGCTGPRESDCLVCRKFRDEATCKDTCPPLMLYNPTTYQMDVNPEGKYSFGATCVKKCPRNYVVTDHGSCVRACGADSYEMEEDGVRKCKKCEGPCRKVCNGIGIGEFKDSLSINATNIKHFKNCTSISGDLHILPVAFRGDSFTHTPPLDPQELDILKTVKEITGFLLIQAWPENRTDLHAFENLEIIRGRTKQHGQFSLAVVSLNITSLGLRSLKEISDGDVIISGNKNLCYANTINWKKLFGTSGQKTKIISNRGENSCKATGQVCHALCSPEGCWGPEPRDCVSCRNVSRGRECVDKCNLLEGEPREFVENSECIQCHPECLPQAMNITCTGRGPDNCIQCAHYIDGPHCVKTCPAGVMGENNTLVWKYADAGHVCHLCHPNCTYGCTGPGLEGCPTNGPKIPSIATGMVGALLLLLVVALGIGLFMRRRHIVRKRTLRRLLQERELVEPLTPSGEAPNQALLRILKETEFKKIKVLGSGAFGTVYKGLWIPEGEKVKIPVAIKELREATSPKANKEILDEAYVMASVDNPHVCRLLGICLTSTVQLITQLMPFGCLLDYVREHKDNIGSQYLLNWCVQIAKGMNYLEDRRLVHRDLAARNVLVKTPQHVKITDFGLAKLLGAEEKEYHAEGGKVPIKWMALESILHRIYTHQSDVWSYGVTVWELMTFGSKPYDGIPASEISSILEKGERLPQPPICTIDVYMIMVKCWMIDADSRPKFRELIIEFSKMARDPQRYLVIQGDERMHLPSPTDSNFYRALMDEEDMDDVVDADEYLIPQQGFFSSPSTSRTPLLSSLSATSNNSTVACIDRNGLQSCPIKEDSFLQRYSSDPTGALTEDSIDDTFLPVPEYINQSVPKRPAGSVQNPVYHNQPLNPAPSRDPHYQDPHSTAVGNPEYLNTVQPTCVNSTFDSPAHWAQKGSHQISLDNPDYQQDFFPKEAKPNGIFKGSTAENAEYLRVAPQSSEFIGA

Consider `COCCOC(=O)N1C(=O)[C@@]2(c3cc(C#CCC(C(=O)OC)C(=O)OC)ccc31)[C@H](C(=O)Nc1nc3ccccc3s1)[C@H]1C(=O)O[C@H](c3ccccc3)[C@H](c3ccccc3)N1[C@@H]2c1ccccc1OCCO`, for which the composite z-score in experiment [1] amounted to 1.52; in experiment [2], 0.467; in experiment [3], 0.76; in [5], 0.634; in experiment [6] it was 1.04; in experiment [7], 0.231. Also, the composite z-score in [8] was 1.29; in experiment [9], -0.154; in [10] it was 0.046. For the same molecule, the z-score in experiment [4] was 0.952 (inactive).
As to `C[N+](C)(C)CCCCCCNC(=O)[C@@H]1C[C@@H]2C(=O)N[C@@H](Cc3ccccc3)C(=O)N2[C@@H]1c1cccc(OCCO)c1`, the composite z-score in experiment [1] is 1.63; in experiment [2], -0.147; in experiment [3], 0.376; in experiment [5] it was 0.72; in experiment [6], 0.216; in experiment [7], -0.0586. Also, the composite z-score in experiment [8] turned out to be 1.32; in experiment [9], 1.02; in experiment [10], 0.615. For the same molecule, in experiment [4], the z-score is -0.189 (inactive).
For `COc1cc2c(cc1OC)CN(C(=O)[C@@H]1[C@H]3C(=O)O[C@H](c4ccccc4)[C@H](c4ccccc4)N3[C@H](c3ccccc3OCCO)[C@@]13C(=O)Nc1ccc(C#CCCO)cc13)CC2`, the composite z-score turned out to be 1.53 in experiment [1]; 0.235 in [2]; 0.547 in [3]; 0.885 in [5]; 0.926 in experiment [6]; 0.179 in experiment [7]. Also, the composite z-score came out at 0.896 in experiment [8], 0.249 in [9] and 0.91 in experiment [10]. In experiment [4], the z-score is 0.107 (inactive).
Regarding `CN1C=C(C(=O)OCCS(C)(=O)=O)C(C(=O)OCCS(C)(=O)=O)=CC(c2ccc(CO)cc2)=CC1C1CC1` (stereo not given), the composite z-score was 0.666 in experiment [1]; -0.0901 in [2]; 0.166 in experiment [3]; 0.16 in experiment [5]; -0.0888 in [6]; 0.353 in experiment [7]. The composite z-score was -0.0857 in experiment [8], 0.0847 in experiment [9] and 0.99 in experiment [10]. In experiment [4], the z-score was 0.456 (inactive).
Take `C=CCOC(=O)[C@H]1[C@@H]2C(=O)O[C@@H](c3ccccc3)[C@@H](c3ccccc3)N2[C@@H](c2ccc(OCCOC(=O)[C@H]3C[C@H]4C(=O)N[C@@H](CCCCNC(C)=O)C(=O)N4[C@H]3c3cccc(OCCO)c3)cc2)[C@]12C(=O)Nc1ccccc12`: the composite z-score was 1.42 in experiment [1]; -0.194 in experiment [2]; 0.285 in [3]; 1.31 in experiment [5]; 1.32 in experiment [6]; 0.674 in experiment [7]. In addition, the composite z-score in experiment [8] was determined as 0.775; in experiment [9] it was 0.824; in [10], 0.134. Also, in [4], the z-score is 0.29 (inactive).
For the molecule `COc1cc2c(cc1O)C(c1cccs1)N(C)CC2` (stereo not given), the composite z-score in experiment [1] was 0.0826; in [2], -0.287; in experiment [3] it was 0.0135; in experiment [5] it was -0.654; in experiment [6], -0.995; in experiment [7], 0.0174. Moreover, the composite z-score in [8] is -0.558; in experiment [9], -0.332; in experiment [10] it was 0.0723. Besides, the z-score in [4] was 0.153 (inactive).
For `CCC(CC)C(O)C1C=CC2C(=O)NC(=O)C2N1Nc1ccc(Cl)cc1Cl` (stereo not given), the composite z-score in experiment [1] is 1.28; in experiment [2] it was 0.921; in experiment [3], 1; in experiment [5], 0.626; in [6], 0.451; in experiment [7], -0.304. The composite z-score in experiment [8] was 0.934; in [9], -0.267; in experiment [10], 0.764. In experiment [4], the z-score is 1.6 (inactive).
For the molecule `O=C1NC(=O)C2C1C=CC(C(O)c1cccs1)N2Nc1ccc(Cl)cc1Cl` (stereo not given), the composite z-score in experiment [1] is 1; in experiment [2] it was 0.82; in [3], 1.03; in experiment [5], 0.438; in [6] it was -1.21; in experiment [7], -0.893. Further, the composite z-score in experiment [8] was -0.375; in experiment [9] it was -0.456; in experiment [10], 1.03. Moreover, the z-score in [4] is 0.569 (inactive).
With `C[C@H]1C2[C@H](Cc3ccccc3)NC(=O)[C@]23C(=O)N[C@H](Cc2ccccc2)C(=O)N2CCC[C@H]2C(=O)NC/C=C\C/C=C/C3[C@@H]2O[C@]12C` (stereo not given in full), the composite z-score is 0.901 in [1]; -0.0646 in [2]; -0.19 in experiment [3]; 0.428 in experiment [5]; -0.298 in experiment [6]; -0.0282 in [7]. The composite z-score in experiment [8] stood at 0.801; in experiment [9], 0.299; in experiment [10], 0.946. The z-score in experiment [4] was -0.925 (inactive).
In the case of `C=CC1(C(=O)OC)CC=C(C(=O)OC)CC1` (stereo not given), the composite z-score in experiment [1] was 0.0006; in [2], -0.259; in experiment [3], -0.425; in experiment [5], 0.916; in experiment [6], 1.15; in experiment [7], 0.478. For the same molecule, the figures for the composite z-score in experiment [8], in experiment [9] and in experiment [10] were 0.791, 0.908 and -0.115, respectively. In experiment [4], the z-score was -1.38 (inactive).
In the case of `C=CCOC(=O)[C@H]1[C@@H]2C(=O)O[C@@H](c3ccccc3)[C@@H](c3ccccc3)N2[C@@H](c2ccc(OCCOC(=O)[C@H]3C[C@H]4C(=O)N[C@@H](CCCCN(C)C)C(=O)N4[C@H]3c3ccc(O)cc3)cc2)[C@]12C(=O)Nc1ccc(I)cc12`, the composite z-score in experiment [1] came out at 1.72; in experiment [2], 0.193; in experiment [3], 0.289; in experiment [5], 1.31; in experiment [6], 1.32; in experiment [7], 0.741. Further, the results for the composite z-score in experiment [8], in experiment [9] and in [10] were 1.41, 0.849 and 1.29, respectively. Moreover, in experiment [4], the z-score was 0.426 (inactive).
Turning to `CCCC[C@@H]1C[C@H]1[C@@H](NC(=O)c1ccco1)c1ccccc1C(F)(F)F`, the composite z-score in experiment [1] is -0.323; in experiment [2] it was 2.11; in experiment [3] it was 1.39; in [5] it was 0.3; in experiment [6], -0.291; in experiment [7], -0.127. Besides, the results for the composite z-score in experiment [8], in experiment [9] and in experiment [10] were 0.449, -0.316 and 1.49, respectively. Also, the z-score in experiment [4] is -0.255 (inactive).
